# Screening data from PubChem BioAssay.
# Rows were chosen to be rich in hits. Some 2.6% of all compounds tested hit in one or more screens of this group.
# Cruzain Triton = blocks cruzain activity in presence of Triton detergent. purified cruzain, Z-FR-AMC fluorescence, 0.01% Triton. P25779. actives 0.43% (n = 200,000). Potency, µM, hits mostly inhibitors; further: nearly all actives have a fitted effect of over 40% in size
# Target sequence (P25779 123-467 limits assumed): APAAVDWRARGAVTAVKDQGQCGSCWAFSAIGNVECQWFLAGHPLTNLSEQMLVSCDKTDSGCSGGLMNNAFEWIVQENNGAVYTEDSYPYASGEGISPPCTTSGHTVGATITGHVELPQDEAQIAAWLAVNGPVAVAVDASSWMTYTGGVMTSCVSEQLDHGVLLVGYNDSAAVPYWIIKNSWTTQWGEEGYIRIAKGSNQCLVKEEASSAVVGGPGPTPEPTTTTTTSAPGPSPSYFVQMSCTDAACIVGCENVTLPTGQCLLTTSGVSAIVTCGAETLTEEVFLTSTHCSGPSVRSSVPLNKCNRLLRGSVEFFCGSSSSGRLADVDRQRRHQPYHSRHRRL
#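 Steps: dispense cruzain (1.5 nM final) in acetate buffer pH 5.5 with DTT and 0.01% Triton X-100; pin-transfer compounds; incubate 15 min RT; add Z-FR-AMC (2 uM final); read fluorescence every 30 s, using the 60 s intensity change.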
# Cruzain noTriton = inhibitors of Trypanosoma cruzi cruzain without detergent; purified cruzain, Z-FR-AMC fluorescence, no detergent; Potency, µM, actives largely listed as inhibitors; actives 2.3% (n = 200,000); P25779; further: nearly all actives have a fitted effect of over 40% in size
#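 Detergent-free condition (0.00005% Triton X-100) in acetate buffer pH 5.5 with DTT. 1.5 nM enzyme and compound were pre-mixed 15 min, then 2 uM Z-FR-AMC substrate added; reaction progress from fluorescence change between first and third reads (60 s).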
# A number is an active result; . = inactive; ? = inconclusive. The call rests on the fitted dose curve; in most records, active means well fitted curve in the direction sought with a large enough effect; inconclusive means small, poorly fitted or top-dose-only effect, or another doubt; inactive means no such curve, though single readings can be large; an effect the other way counts as inactive or inconclusive.
SMILES,Cruzain Triton,Cruzain noTriton
Cc1ccc(C)c(Cn2c(-c3cccs3)nc3ccccc32)c1,.,.
COC(=O)c1c(NC(=O)COC(=O)[C@@H](NS(=O)(=O)c2ccc(C)cc2)C(C)C)sc2c1CCC2,.,15.8µM
Cc1ccc(NC(=O)Cn2c(=O)n(CCCCCC(=O)NCc3ccc(F)cc3)c(=O)c3sccc32)cc1C,.,.
Cc1cc(OCC(=O)NCCc2nc3ccccc3[nH]2)cc(C)c1Cl,8.9µM,.
CCOC(=O)c1ccccc1NC(=O)CN(c1cccc(C)c1C)S(=O)(=O)c1ccccc1,.,.
O=c1cc2nc(-c3cccs3)nc(SCCOc3ccc(Cl)cc3)n2[nH]1,.,.
Cc1ccc(C)c2sc(NC(=O)c3nc4ccccc4s3)nc12,.,10µM
CC(C)N(C(=O)CSc1nn2c(=O)c(C(C)(C)C)nnc2s1)c1ccccc1,.,.
NNc1nc(Nc2ccccc2)nc(N2CCCCC2)n1,.,13µM
CCOC(=O)c1ccc(N2CCN(c3cc(Cl)ccc3C)CC2)c(NC(=O)Nc2ccc(OCC)cc2)c1,.,.
O=C(CCS(=O)(=O)c1ccccc1)Nc1ccc(-c2nc3ccccc3s2)c(O)c1,.,10µM
O=c1c(CCc2ccccc2)nc2cncnc2n1Cc1ccccc1Cl,.,3.2µM
CCc1cnc2c(c1SCc1ccccc1C)c(=O)n(C)c(=O)n2C,.,.
CCCOc1ccc(C(=O)Nc2ccc3oc(-c4ccncc4)nc3c2)cc1,.,.
CC1CCc2c(cc(-c3ccccc3)n2-c2ccc(C(=O)NC(C)C)cc2)C1 (stereo unspecified),.,.
CCCn1c(NC(=S)Nc2ccccc2)nc2ccccc21,.,.
Cc1ccc(NC(=O)c2nc(S(C)(=O)=O)ncc2N(Cc2cccc(F)c2)Cc2ccco2)cc1C,.,?
COc1cccc(/C=N/NC(N)=S)c1OCc1ccccc1Cl,.,?
CCOc1ccccc1NC(=O)C(=O)NCCc1sc(-c2cccc(F)c2)nc1C,.,.
CCc1cc2c(=O)nc3n(c2s1)Cc1ccccc1/C3=C(/O)c1ccc(F)cc1,.,?
COc1cccc(Cn2c(=O)cnc3cnc(Oc4ccccc4)nc32)c1,.,.
COc1ccc(S(=O)(=O)c2c(Nc3c(C)cccc3C)sc(C(=O)c3ccc(F)cc3)c2N)cc1,.,6.3µM
COCCNc1ncnc2onc(-c3ccc(F)cc3)c12,.,.
C=CCn1c(O)c(N=NC(=S)Nc2ccc(OC)c(Cl)c2)c2ccccc21,.,10µM
CC(C)Cc1ccc(C(C)C(=O)OCC(=O)c2c[nH]c3ccccc23)cc1 (stereo unspecified),.,.
SMILES,Cruzain Triton,Cruzain noTriton
CCN(CC)S(=O)(=O)c1ccc(C(=O)Nc2nc3c(Cl)cc(Cl)cc3s2)cc1,.,.
CCc1ccc(-n2c(=O)c3c(C)c(C(=O)N(C)C)sc3n(Cc3ccccc3C#N)c2=O)cc1,.,.
COc1ccc(-c2csc(NC(=O)c3nc(-c4ccccc4)oc3C)n2)cc1,.,7.9µM
Cc1oc(-c2ccccc2)nc1C(=O)Nc1nccs1,.,.
O=c1[nH]c(=O)n(CCc2ccc(F)cc2)c(O)c1C=NCc1ccc2c(c1)OCO2,13µM,?
Cc1ccc2cc3cc(C(=O)Nc4ccc(F)cc4Cl)oc3nc2c1,.,.
O=C(NNC(=O)c1cccs1)c1ccc(Br)o1,.,.
COc1ccc(OCc2nc3c4c(-c5ccc(OC)cc5)c(-c5ccc(OC)cc5)oc4ncn3n2)cc1,.,.
COc1cccc(CNC(=O)c2ccc3nc(-c4ccccc4)c(-c4ccccc4)nc3c2)c1OC,.,.
Cc1ccc(NC(=O)Cn2ccn(-c3ccccc3)c(=O)c2=O)cc1,.,.
COCC(=O)Nc1nnc(-c2cccs2)s1,.,.
Cc1ccc(CNc2ccc3c(c2)OCO3)cc1,.,25µM
COC(=O)C1=C(C)[C@@H](O)[C@@H](C)[C@](C)(c2cc(OC)c(C)c(OC)c2COc2ccccc2)O1,.,.
O=S1(=O)N=C(Nc2ccc(N3CCOCC3)cc2)c2ccccc21,.,.
CSc1ccc(Cl)c(C(=O)NCc2ccco2)c1,?,20µM
O=C(NCCCN1CCN(Cc2ccccc2)CC1)C1CCN(c2nnc(-n3cccc3)s2)CC1,.,.
COC(=O)Cn1c(=NC(=O)c2ccc(S(=O)(=O)N3CCc4ccccc4C3)cc2)sc2cc(OC)ccc21,.,6.31µM
CCc1nn(CC(=O)NC2CC2)c(=O)c2cc3c(OC)cccc3n12,.,.
N#C/C(=C\c1cccc(Oc2ccc(C(F)(F)F)cc2[N+](=O)[O-])c1)c1nc2ccccc2[nH]1,.,.
Cc1cc(C)nc(Nc2nc3ccccc3[nH]2)n1,.,.
c1cc(CSSCc2ccncc2)ccn1,2.82µM,?
O=C(c1cnccn1)N1CCC2(CCCN(c3ccccc3)C2)CC1,.,.
Cc1oc(-c2cccc(Cl)c2)nc1CS(=O)(=O)CC(=O)NCc1ccccc1Cl,.,.
Cc1ccc(N2C(=O)C(Cl)=C(N3CCN(C)CC3)C2=O)c(C)c1,.,?
Cc1cccc(Nc2nc3c(S(=O)(=O)c4ccccc4)nnn3c3ccccc23)c1,.,25µM
SMILES,Cruzain Triton,Cruzain noTriton
Cc1ccc(Nc2ncc(C(=O)N3CCN(c4cccc(Cl)c4)CC3)c3ccccc23)cc1Cl,.,7.9µM
CCOc1nc(NC2CCCCC2)nc(NC(C)(C)C)n1,.,.
CCOC(=O)c1c(C)[nH]c(C2=NNC(=Nc3cccc(Cl)c3)SC2)c1C,.,16µM
O=C(/C=C1\NC2(CCCC2)Cc2ccccc21)C(=O)N/N=C/c1ccccc1O,.,25.1µM
O=C(Cn1c(SCc2cccc(F)c2)nc2ccncc21)Nc1ccc(Cl)cc1F,.,.
Cc1ccc(OCc2nnc(SCC(=O)Nc3nccs3)n2-c2ccccc2)cc1C,.,.
CCOc1ccc(CNC(=O)c2ccc3c(c2)nc2n3CCOC2)cc1OC,.,.
COc1ccccc1OCCCSc1nc(-c2ccc(C(C)(C)C)cc2)nc2cc(=O)[nH]n12,.,.
CSc1ccc(CNC(=O)Cn2nc(N3CCN(c4ccccc4)CC3)ccc2=O)cc1,.,?
CCC1CCc2c(sc(NC(=O)C3c4ccccc4Oc4ccccc43)c2C#N)C1 (stereo unspecified),.,7.9µM
C=CCn1c(=O)c2ccc(C(=O)NCc3ccccc3)cc2n(Cc2ccccc2Cl)c1=O,.,25µM
COc1ccc2c(c1)O[C@@H](c1cccc(C(F)(F)F)c1)[C@H](OC(=O)NCc1ccco1)C2=O,.,.
